# Results as given in PMC5540273 (PLoS ONE, 2017).
# “And” between values parts separate entries of the source, which are not always exact repeats. Identical values can stand only once. Like-named read-outs stand apart in the source and are kept apart here.
# Legend:
# [1] = test system: RPS6KA5(Kin.Dom.2-C-terminal); settings: concentration: 1 μM, replicates: in singlicate, n = 1
# [2] = test system: T1, RSK1(Kin.Dom.1-N-terminal); settings: concentration: 1 μM, replicates: in singlicate, n = 1
# T1 construct: gene RPS6KA1
# [3] = test system: T2, RSK1(Kin.Dom.2-C-terminal); settings: concentration: 1 μM, replicates: in singlicate, n = 1
# T2 construct: gene RPS6KA1
# [4] = test system: T3, RSK2(Kin.Dom.1-N-terminal); settings: concentration: 1 μM, replicates: in singlicate; n = 1
# T3 construct: gene RPS6KA3
# [5] = test system: T4, RSK2(Kin.Dom.2-C-terminal); settings: concentration: 1 μM, replicates: in singlicate, n = 1
# T4 construct: gene RPS6KA3
# [6] = test system: T5, RSK3(Kin.Dom.1-N-terminal); settings: concentration: 1 μM, replicates: in singlicate, n = 1
# T5 construct: gene RPS6KA2
# [7] = test system: T6, RSK3(Kin.Dom.2-C-terminal); settings: concentration: 1 μM, replicates: in singlicate; n = 1
# T6 construct: gene RPS6KA2
# [8] = test system: T7, RSK4(Kin.Dom.1-N-terminal); settings: concentration: 1 μM, replicates: in singlicate, n = 1
# T7 construct: gene RPS6KA6
# [9] = test system: T8, RSK4(Kin.Dom.2-C-terminal); settings: concentration: 1 μM, replicates: in singlicate, n = 1
# T8 construct: gene RPS6KA6
# S6K1 = settings: concentration: 1 μM, replicates: in singlicate; n = 1
# SBK1 = settings: concentration: 1 μM, replicates: in singlicate, n = 1
# SGK2 = settings: concentration: 1 μM, replicates: in singlicate, n = 1
# SGK3 = settings: concentration: 1 μM, replicates: in singlicate, n = 1
# SGK = settings: concentration: 1 μM, replicates: in singlicate, n = 1
# SIK2 = settings: concentration: 1 μM, replicates: in singlicate, n = 1
# SIK = settings: concentration: 1 μM, replicates: in singlicate, n = 1
# SLK = settings: concentration: 1 μM, replicates: in singlicate, n = 1
# SNARK = test system: T9, SNARK; settings: concentration: 1 μM, replicates: in singlicate, n = 1
# T9 construct: gene NUAK2
# SNRK = settings: concentration: 1 μM, replicates: in singlicate; n = 1
# SRC = settings: concentration: 1 μM, replicates: in singlicate, n = 1
# 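Also: KINOMEscan kinase panel screen.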
structure (smiles),measurement,setting,value
COc1ccc(Nc2nccc(N3CCC(NC(=O)Nc4ccc5c(c4)OCO5)C3)n2)cc1 (centres unmarked) [GSK1379745],%Inh,[1],0%
same,%Inh,[2],0%
same,%Inh,[3],8%
same,%Inh,[4],10%
same,%Inh,[5],0%
same,%Inh,[6],17%
same,%Inh,[7],19%
same,%Inh,[8],0%
same,%Inh,[9],41%
same,%Inh,S6K1,0%
same,%Inh,SBK1,21%
same,%Inh,SGK2,6%
same,%Inh,SGK3,6%
same,%Inh,SGK,1%
same,%Inh,SIK2,0%
same,%Inh,SIK,6%
same,%Inh,SLK,27%
same,%Inh,SNARK,8%
same,%Inh,SNRK,0%
same,%Inh,SRC,22%
N#Cc1ccc(Oc2ccc(Nc3ncnc4cc[nH]c34)cc2Cl)cc1,%Inh,[1],0%
same,%Inh,[2],20%
same,%Inh,[3],17%
same,%Inh,[4],19%
same,%Inh,[5],0%
same,%Inh,[6],9%
same,%Inh,[7],23%
same,%Inh,[8],16%
same,%Inh,[9],32%
same,%Inh,S6K1,10%
same,%Inh,SBK1,27%
same,%Inh,SGK2,34%
same,%Inh,SGK3,28%
same,%Inh,SGK,31%
same,%Inh,SIK2,37%
same,%Inh,SIK,0%
same,%Inh,SLK,7%
same,%Inh,SNARK,24%
same,%Inh,SNRK,38%
same,%Inh,SRC,3%
Fc1cccc(COc2ccc(Nc3ncnc4nn5ccccc5c34)cc2Cl)c1 [GW689066],%Inh,[1],0%
same,%Inh,[2],4%
same,%Inh,[3],0%
same,%Inh,[4],0%
same,%Inh,[5],0%
same,%Inh,[6],0%
same,%Inh,[7],0%
same,%Inh,[8],0%
same,%Inh,[9],0%
same,%Inh,S6K1,0%
same,%Inh,SBK1,2%
same,%Inh,SGK2,0%
same,%Inh,SGK3,0%
same,%Inh,SGK,0%
same,%Inh,SIK2,0%
same,%Inh,SIK,0%
same,%Inh,SLK,2%
same,%Inh,SNARK,0%
same,%Inh,SNRK,0%
same,%Inh,SRC,0%
Fc1cccc(COc2ccc(Nc3ncnc4cc[nH]c34)cc2Cl)c1,%Inh,[1],0%
same,%Inh,[2],12%
same,%Inh,[3],23%
same,%Inh,[4],15%
same,%Inh,[5],0%
same,%Inh,[6],8%
same,%Inh,[7],26%
same,%Inh,[8],20%
same,%Inh,[9],29%
same,%Inh,S6K1,21%
same,%Inh,SBK1,52%
same,%Inh,SGK2,26%
same,%Inh,SGK3,40%
same,%Inh,SGK,23%
same,%Inh,SIK2,0%
same,%Inh,SIK,15%
same,%Inh,SLK,34%
same,%Inh,SNARK,36%
same,%Inh,SNRK,21%
same,%Inh,SRC,16%
Clc1ccc(-c2cc(-c3c[nH]nc3-c3ccccn3)ccn2)cc1 [GW681251],%Inh,[1],0%
same,%Inh,[2],6%
same,%Inh,[3],13%
same,%Inh,[4],0%
same,%Inh,[5],21%
same,%Inh,[6],0%
same,%Inh,[7],0%
same,%Inh,[8],0%
same,%Inh,[9],44%
same,%Inh,S6K1,0%
same,%Inh,SBK1,4%
same,%Inh,SGK2,0%
same,%Inh,SGK3,6%
same,%Inh,SGK,0%
same,%Inh,SIK2,0%
same,%Inh,SIK,0%
same,%Inh,SLK,10%
same,%Inh,SNARK,0%
same,%Inh,SNRK,0%
same,%Inh,SRC,0%
O=C(Nc1ccccc1)Nc1ccc(Oc2ccc3nccn3n2)cc1,%Inh,[1],19%
same,%Inh,[2],5%
same,%Inh,[3],0%
same,%Inh,[4],0%
same,%Inh,[5],0%
same,%Inh,[6],6%
same,%Inh,[7],0%
same,%Inh,[8],0%
same,%Inh,[9],0%
same,%Inh,S6K1,0%
same,%Inh,SBK1,0%
same,%Inh,SGK2,0%
same,%Inh,SGK3,3%
same,%Inh,SGK,0%
same,%Inh,SIK2,0%
same,%Inh,SIK,0%
same,%Inh,SLK,20%
same,%Inh,SNARK,0%
same,%Inh,SNRK,0%
same,%Inh,SRC,0%
CC(C)(C)OC(=O)NC1CCCN(c2cc(-c3ccc4c(N)n[nH]c4c3)nc(N)n2)C1 (centres unmarked) [GSK2286096],%Inh,[1],0%
same,%Inh,[2],26%
same,%Inh,[3],0%
same,%Inh,[4],27%
same,%Inh,[5],100%
same,%Inh,[6],0%
same,%Inh,[7],0%
same,%Inh,[8],36%
same,%Inh,[9],23%
same,%Inh,S6K1,2%
same,%Inh,SBK1,15%
same,%Inh,SGK2,0%
same,%Inh,SGK3,44%
same,%Inh,SGK,0%
same,%Inh,SIK2,0%
same,%Inh,SIK,0%
same,%Inh,SLK,0%
same,%Inh,SNARK,0%
same,%Inh,SNRK,3%
same,%Inh,SRC,0%
Cl.Cn1ccc(-c2cccc(Nc3ccnc4cc(-c5nccs5)ccc34)c2)n1 [GW525701],%Inh,[1],39%
same,%Inh,[2],0%
same,%Inh,[3],0%
same,%Inh,[4],8%
same,%Inh,[5],21%
same,%Inh,[6],2%
same,%Inh,[7],13%
same,%Inh,[8],0%
same,%Inh,[9],7%
same,%Inh,S6K1,0%
same,%Inh,SBK1,0%
same,%Inh,SGK2,0%
same,%Inh,SGK3,14%
same,%Inh,SGK,0%
same,%Inh,SIK2,0%
same,%Inh,SIK,0%
same,%Inh,SLK,42%
same,%Inh,SNARK,0%
same,%Inh,SNRK,0%
same,%Inh,SRC,0%
COc1ccc(-c2nc3n(c2-c2ccncc2)CCC3)cc1 [SKF-104493],%Inh,[1]; 1 µM,10% and 0%
same,%Inh,[2]; 1 µM,0% and 4%
same,%Inh,[3]; 1 µM,93.1% and 37%
same,%Inh,[4],0%
same,%Inh,[5]; 1 µM,12% and 5%
same,%Inh,[6]; 1 µM,1% and 0%
same,%Inh,[7],0%
same,%Inh,[8]; 1 µM,68% and 0%
same,%Inh,[9]; 1 µM,59% and 63%
same,%Inh,S6K1,0%
same,%Inh,SBK1; 1 µM,27% and 8%
same,%Inh,SGK2; 1 µM,16% and 0%
same,%Inh,SGK3; 1 µM,13% and 2%
same,%Inh,SGK; 1 µM,7% and 0%
same,%Inh,SIK2; 1 µM,0% and 2%
same,%Inh,SIK; 1 µM,0% and 5%
same,%Inh,SLK; 1 µM,20% and 36%
same,%Inh,SNARK; 1 µM,7% and 2%
same,%Inh,SNRK,0%
same,%Inh,SRC; 1 µM,18% and 0%
Fc1ccc(Nc2nccc(-c3c(-c4ccc(Cl)cc4)nn4ncccc34)n2)cc1F [GW829058],%Inh,[1],18%
same,%Inh,[2],27%
same,%Inh,[3],10%
same,%Inh,[4],31%
same,%Inh,[5],42%
same,%Inh,[6],6%
same,%Inh,[7],0%
same,%Inh,[8],30%
same,%Inh,[9],0%
same,%Inh,S6K1,4%
same,%Inh,SBK1,43%
same,%Inh,SGK2,17%
same,%Inh,SGK3,3%
same,%Inh,SGK,18%
same,%Inh,SIK2,0%
same,%Inh,SIK,0%
same,%Inh,SLK,6%
same,%Inh,SNARK,0%
same,%Inh,SNRK,0%
same,%Inh,SRC,14%
